# Screening results: PubChem, The Scripps Research Institute Molecular Screening Center
# PAFAH1B2 FP inh = inhibitors of human PAFAH1B2. P68402. recombinant PAFAH1B2, FP-rhodamine activity probe, fluorescence polarization. inhibition, % at 3.39 µM. actives 1.2% (n = 340,000);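 active = inhibition above the mean of all tested compounds plus 3 SD, cut at about 24% in these data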
# Target sequence (P68402 whole entry, looked up): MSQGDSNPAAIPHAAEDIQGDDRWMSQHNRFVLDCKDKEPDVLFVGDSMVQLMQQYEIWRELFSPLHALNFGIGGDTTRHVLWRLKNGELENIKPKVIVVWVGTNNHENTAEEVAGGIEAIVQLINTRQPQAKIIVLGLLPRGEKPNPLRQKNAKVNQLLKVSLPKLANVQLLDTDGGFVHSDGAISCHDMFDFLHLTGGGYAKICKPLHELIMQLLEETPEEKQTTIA
# TCR CD3 inh = blocks the human TCR-CD3 interaction | TAMRA-labeled TCR probe fluorescence, biochemical | inhibition, % at 9.4 µM | actives 0.37% (n = 360,000); in the data active = inhibition above about 19%;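 also: recombinant mutant TCR 2C K166C tagged with TAMRA read by polarization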
# PAFAH2 FP inh = inhibitors of human PAFAH2 | actives 0.99% (n = 340,000) | inhibition, % at 3.39 µM | Q99487 | recombinant PAFAH2, FP-rhodamine activity probe, fluorescence polarization;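 active = inhibition above the mean over all tested compounds plus 3 SD, cut at about 30% in these data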;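 also: inhibitors block probe labeling of enzyme so polarization drops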
# PAFAH1B3 inh = inhibitors of human PAFAH1B3; inhibition, % at 3.39 µM; recombinant PAFAH1B3, FP-rhodamine probe, fluorescence polarization; Q15102; actives 0.28% (n = 340,000); AID 492972;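 active = inhibition above the screen-wide average of all tested compounds plus 3 SD, cut at about 25% in these data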
# Target sequence (Q15102 whole entry, looked up): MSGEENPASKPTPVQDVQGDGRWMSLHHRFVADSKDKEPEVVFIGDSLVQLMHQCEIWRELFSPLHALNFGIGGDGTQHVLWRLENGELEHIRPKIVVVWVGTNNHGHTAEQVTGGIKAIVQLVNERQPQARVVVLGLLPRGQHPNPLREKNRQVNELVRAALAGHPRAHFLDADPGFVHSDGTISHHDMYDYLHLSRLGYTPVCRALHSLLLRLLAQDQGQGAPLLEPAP
# pPAFAH inh = inhibitors of human plasma PAF acetylhydrolase (pPAFAH); Q13093; recombinant pPAFAH, FP-rhodamine probe fluorescence polarization; inhibition, % at 3.39 µM; actives 1.5% (n = 330,000); AID 463082;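 active = inhibition above the mean inhibition across the screen plus 3 SD, cut at about 25% in these data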;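 also: inhibitors block binding of the rhodamine activity-based probe so polarization drops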
# pPAFAH FP conf = pPAFAH (human) inhibition, confirmed; shares compounds with pPAFAH inh; recombinant pPAFAH, FP-Rh probe fluorescence polarization; inhibition, % at 3.39 µM; actives 72% (n = 2,300);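 active = mean inhibition of the triplicate above the hit cutoff set for the earlier primary screen, cut at about 25% in these data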
# A number is an active result; – = inactive; · = no result given. Only some compounds are listed: those with a hit (about 2.7% of all), similar ones and a draw of the others.
SMILES,PAFAH1B2 FP inh,TCR CD3 inh,PAFAH2 FP inh,PAFAH1B3 inh,pPAFAH inh,pPAFAH FP conf
O=C1c2[nH]nc(-c3ccccc3)c2C(c2ccc(F)cc2)N1Cc1ccccc1 (stereo unspecified),·,–,·,·,·,·
COc1ccc(-c2csc(N3CCN(C(=O)c4ccco4)CC3)n2)cc1,–,–,–,–,–,·
CN(CCOc1ccccc1)C(=O)CNC(=O)c1ccc(C(C)(C)C)cc1,–,–,–,–,–,·
CC12/C(=N/O)C3C4CC5C3/C(=N/O)C1C5C42 (stereo unspecified),–,–,–,–,–,·
NS(=O)(=O)c1ccc(NC(=O)c2ccc(S(=O)(=O)N3CCCCCC3)cc2)cc1,–,–,–,–,–,·
CC1C(c2ccccc2)OCCN1C(=S)Nc1ccc(S(=O)(=O)N2CCCCC2)cc1 (stereo unspecified),·,–,·,·,·,·
O=C(CN1C(=O)c2ccccc2S1(=O)=O)NC1CCCCCC1,–,–,–,–,–,·
Cc1ccc(C2C(/C=C3/SC(=S)NC3=O)=C(c3cccs3)Oc3ccccc32)cc1 (stereo unspecified),–,–,–,–,38.5,47.5
CC(=O)Oc1cc2cccc(OC(C)=O)c(=O)c2c(OC(C)=O)c1OC(C)=O,45,·,88,46,91,34
C/C(=N\NC(=O)c1cc2ccccc2cc1O)c1cccs1,–,–,–,–,51.6,–
Cc1ccc(-c2cc(-c3n[nH]c(=S)o3)c3ccccc3n2)cc1,–,–,–,–,–,·
Cc1cccc(C)c1-n1cccc1/C=C1\SC(=S)N(c2cccc(C(=O)O)c2)C1=O,–,–,–,–,50.2,50.9
CCOC(=O)N1CCN(C(=O)CCN2C(=O)COc3ccc(C)cc32)CC1,–,–,–,–,77.5,–
CN(C(=S)Nc1ccc(SC(F)F)cc1)c1ccc(O)cc1,–,–,–,–,51.4,–
Cc1ccc2ncnc(NCCC(=O)O)c2c1,–,–,–,–,–,·
Cc1onc(-c2c(F)cccc2Cl)c1C(=O)N(C)CCc1ccccn1,–,–,–,–,–,·
C=CC(C)(C)c1c(O)c(CC=C(C)C)c(O)c2c(=O)c3ccc(O)c(O)c3oc12,–,·,–,–,45,49
COc1ccc(-n2ncc3c(=O)n(CC(=O)NC(C)C)cnc32)cc1,–,–,–,–,35.6,–
Cc1cc(C)c(S(=O)(=O)/N=C2\C=CC(=O)C(Cl)=C2)c(C)c1,–,·,31,–,65,57
COC(=O)c1ccc(Oc2c(Cl)cccc2[N+](=O)[O-])cc1,–,–,–,–,–,·
O=C1c2ccccc2-c2c1cccc2C(=O)N1CCN(C(=O)c2ccco2)CC1,–,–,–,–,–,·
O=C(O)c1ccccc1C(=O)Nc1ccc(S(=O)(=O)Nc2ccc(F)cc2)cc1,–,–,–,–,–,·
COc1ccc(C(=O)NCCS(=O)(=O)NCc2ccc3c(c2)OCO3)cc1,–,–,–,–,38.9,–
CCCCCCN(C(=O)CCCN1C(=O)NC(c2ccc([N+](=O)[O-])cc2)C(C(=O)OCc2ccccc2)=C1C)C(C)C(=O)NCCCC (stereo unspecified),–,·,–,–,–,·
Cc1ccc(/C=C2\SC(=S)N(/N=C/c3cc([N+](=O)[O-])ccc3O)C2=O)o1,26,·,74,46,63,56
SMILES,PAFAH1B2 FP inh,TCR CD3 inh,PAFAH2 FP inh,PAFAH1B3 inh,pPAFAH inh,pPAFAH FP conf
N#CCC(=O)Nc1ccc(C(=O)OCC(=O)Nc2ccccc2Sc2ccccc2)cc1,·,–,·,·,71.2,–
O=C(O)CN1CCN(Cc2ccccc2F)C1=O,–,–,–,–,58.1,–
O=C(CSC1CN(C(c2ccccc2)c2ccccc2)C1)N/N=C/c1ccccc1,–,–,–,–,–,·
O=C(CNC(=O)C12CC3CC(CC(C3)C1)C2)NCc1ccccc1,–,–,–,–,–,·
C/C(=N\NC(=O)c1cc2ccccc2cc1O)c1ccc(C)o1,–,–,–,–,41.4,–
Cc1cc(NC(=O)CCC(=O)N(c2cccc(F)c2)C(C(=O)NC2CCCC2)c2ccccc2)no1 (stereo unspecified),–,–,–,–,–,·
O=C(COC(=O)/C=C/c1ccc(C(F)(F)F)cc1)NC(=O)NCc1ccco1,–,–,–,–,–,·
Oc1nc(Nc2cccc(Cl)c2)sc1/C=C1\C=Nc2ccccc21,–,–,–,–,37.0,28.7
CSc1cccc(NC(=O)C2CC(=O)N(Cc3ccccc3)C2)c1 (stereo unspecified),–,–,–,–,–,·
Cc1ccc(C(=O)Nc2cc(Cl)ccc2OC(=O)c2ccc(C)cc2)cc1,·,–,·,·,–,·
